CtBP-E1A inh: qHTS Assay for Inhibitors of the CtBP/E1A Interaction | AlphaScreen GST-E1A/His-CtBP binding, 1536-well; stronger effect = lower value | activity change, % (no concentration beside the values) | 0.49% of 340,000 active; in the data active means activity change below about -65%; inconclusive means mostly about -30% to -63%
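GST-E1A and His-tagged CtBP (125 nM each as 5X stock) were preincubated with pin-transferred compound for 2 h at 37 °C in the dark, then glutathione donor and nickel acceptor beads were added for 1 h before AlphaScreen reading.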
IL1B secr inh: qHTS for Inhibitors of Inflammasome Signaling: IL-1-beta AlphaLISA Primary Screen | 4.7% of 360,000 active | AID 743279, 2014 | activity change, % at 57.5 µM | THP-1 LPS/ATP IL-1B secretion, AlphaLISA, 16 h; stronger effect = lower value; in the data active means activity change below about -50%; inconclusive means mostly about -30% to -49%
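THP-1 cells pretreated 1 hr with compounds (up to 57.5 uM final), then stimulated with LPS (250 ng/mL final) plus ATP (1.25 mM final); secreted IL-1B measured by AlphaLISA after 16 hr, decreased signal indicating inhibition.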
TDP1 block: qHTS Assay for Inhibitors of Tyrosyl-DNA Phosphodiesterase (TDP1) | 0.28% of 350,000 active | Tyrosyl-DNA phosphodiesterase 1 (Homo sapiens), Q9NUW8 | recombinant TDP1, AlphaScreen DNA substrate cleavage | AID 485290, 2010 | Potency, µM (top dose mostly 130 µM), inactives show at the top dose activity change, negative = inhibition, usual class: inhibitors; further: potency means the concentration at half of the fitted maximal effect; nearly all actives have a fitted effect of over 40% in size
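Signal: AlphaScreen proximity between streptavidin donor and anti-FITC acceptor beads on intact substrate. Reaction: Tdp1 1 nM, substrate 15 nM final, 5 min RT after 15 min compound preincubation.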
Six1-Eya2 blk: qHTS Assay for Inhibitors of the Six1/Eya2 Interaction; activity change, % (test concentration not listed); AID 651725, 2012; AlphaScreen GST-Six1/His-Eya2 binding, biochemical; stronger effect = lower value; Homeobox protein SIX1 (Homo sapiens) + Protein phosphatase EYA2 (Homo sapiens), …; 0.56% of 360,000 active; in the data active means activity change below about -65%; inconclusive means mostly about -30% to -63%
Target sequence (O00167 whole entry, looked up): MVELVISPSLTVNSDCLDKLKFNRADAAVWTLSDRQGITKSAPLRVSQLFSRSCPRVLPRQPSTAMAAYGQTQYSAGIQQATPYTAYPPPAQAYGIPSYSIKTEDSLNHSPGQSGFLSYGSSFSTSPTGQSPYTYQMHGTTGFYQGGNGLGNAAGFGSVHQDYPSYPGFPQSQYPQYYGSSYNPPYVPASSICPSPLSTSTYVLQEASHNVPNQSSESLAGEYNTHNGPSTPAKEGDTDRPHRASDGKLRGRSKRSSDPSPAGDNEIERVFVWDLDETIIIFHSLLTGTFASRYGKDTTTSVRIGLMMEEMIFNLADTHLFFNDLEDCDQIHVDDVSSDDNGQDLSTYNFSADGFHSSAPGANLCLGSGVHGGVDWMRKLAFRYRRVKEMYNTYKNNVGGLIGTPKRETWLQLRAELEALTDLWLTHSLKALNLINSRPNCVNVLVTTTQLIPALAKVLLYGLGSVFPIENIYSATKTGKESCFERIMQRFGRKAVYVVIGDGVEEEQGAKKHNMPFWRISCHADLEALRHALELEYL
Target sequence (Q15475 whole entry, looked up): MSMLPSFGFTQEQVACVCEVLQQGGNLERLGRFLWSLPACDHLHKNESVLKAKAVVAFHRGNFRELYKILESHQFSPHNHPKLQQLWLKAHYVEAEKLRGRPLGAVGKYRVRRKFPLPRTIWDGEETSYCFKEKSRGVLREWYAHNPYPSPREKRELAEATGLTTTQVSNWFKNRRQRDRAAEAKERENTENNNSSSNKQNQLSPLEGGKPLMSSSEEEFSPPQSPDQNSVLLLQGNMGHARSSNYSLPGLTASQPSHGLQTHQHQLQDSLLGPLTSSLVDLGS
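AlphaScreen luminescence read after one hour at 37 °C in darkness. Pin-transferred compounds met GST-Six1 and His-Eya2 protein (5X stock 250 nM/500 nM) plus glutathione donor and Ni-chelate acceptor beads (5X, 50 ug/mL).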
TDP1 cell CPT: qHTS for Inhibitors of human tyrosyl-DNA phosphodiesterase 1 (TDP1): qHTS in cells in presence of CPT. chicken DT40 Tdp1-/-;hTDP1 cells + 20 nM CPT, ATP luminescence, 48 h. Potency, µM (doses to about 46.2 µM), inactives show at the top dose activity change, negative = growth inhibition, most hits filed as inhibitors. 12% of 420,000 active. AID 686979, 2013; further: potency means the concentration at half of the fitted maximal effect; nearly all actives have a fitted effect of over 55% in size
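Chicken DT40 Tdp1-/- cells stably complemented with human TDP1 were seeded at 400 cells/well in medium containing 20 nM camptothecin, exposed to pin-transferred compounds, and grown at 37 °C for at least 48 hr. Viability was read as ATP luminescence.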
DT40 TDP1 no CPT: qHTS for Inhibitors of human tyrosyl-DNA phosphodiesterase 1 (TDP1): qHTS in cells in absence of CPT; AID 686978, 2013; 15% of 420,000 active; DT40 Tdp1-/- hTDP1 cells, no CPT, ATP luminescence, 48 h; Potency, µM (doses to about 46.2 µM), inactives show top-dose activity change, negative = growth inhibition, usual class: inhibitors; further: potency means the concentration at half of the fitted maximal effect; nearly all actives have a fitted effect of over 55% in size
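Compound effects on proliferation are scored in DT40 Tdp1-/-;hTDP1 cells in the absence of CPT. ATP levels (CellTiter-Glo luminescence) are recorded after a ≥48 hr, 37 °C incubation.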
Numbers without * were called inactive; i = inactive; ? = inconclusive; · = no result given; [ ] = remark or other dose. An excerpt weighted towards active compounds, which were near 18% of everything screened. Unless noted, the call rests on the fitted dose curve; in most records, active means well fitted curve in the direction sought with a large enough effect; inconclusive means small, poorly fitted or top-dose-only effect, or another doubt; inactive means no such curve, though single readings can be large; an effect the other way counts as inactive or inconclusive. On the % scale 0 is the no-effect control and ±100 the full control effect.

SMILES	CtBP-E1A inh	IL1B secr inh	TDP1 block	Six1-Eya2 blk	TDP1 cell CPT	DT40 TDP1 no CPT
Cc1cc(C)c(CN2CCN(C(=O)Cn3cnc4c(NCc5ccccc5)ncnc43)CC2)c(C)c1	-8	?	2%[56.1 µM]	-16	5.8µM*	1.8µM*
COc1ccc(NC(=O)c2sc3nc(C)cc(C)c3c2N)c(OC)c1	·	-1	·	-1	?	?
CCOC(=O)c1c(-c2ccc(OC)cc2)csc1NC(=O)CCN1CCOCC1	-7	-10	3%	-30	?	18µM*
Cc1ccc(CN2[C@@H](Cc3ccccc3)C(=O)CS2(=O)=O)cc1	1	11	4%	-6	-7%	?
CCOc1ccc(NC(=O)CN(C)C(=O)CC2CC3CCC2C3)cc1OCC (configuration not stated)	-7	i	2%	-5	-23%	1%
CC(=O)c1cccc(Nc2nc(-c3sc(N)nc3C)cs2)c1	-77*	-3	10%	?	12µM*	16µM*
Cc1cc(N)n2ncc(-c3ccc(F)cc3)c2n1	4	-6	-2%	1	-13%	0%
O=c1[nH]c2cc3c(cc2cc1CN(Cc1nnnn1C1CCCC1)C1CCCC1)OCCO3	7	-7	4%	-2	16µM*	26µM*
Cc1cccc(NC(=O)C(=O)c2cc(C)n(-c3ccccc3)c2C)c1C	·	·	11%	·	-8%	?
O=C1CCC(C(=O)OCc2nnc(-c3ccc(Br)cc3)o2)=NN1	1	7	1%	4	4%	2%
Cc1ccccc1S(=O)(=O)Cc1ccc(C(=O)NCCN(Cc2ccccc2)C(C)C)o1	0	-5	4%	-13	?	16µM*
O=C(CN1CCN(c2ccccc2O)CC1)Nc1ccc(S(=O)(=O)N2CCCCCC2)cc1	0	-15	1%	-8	?	?
COc1ccc(CNC(=O)C2CCN(S(=O)(=O)c3cccnc3)CC2)cc1	·	-3	-1%	0	25%	-5%
Cc1ccc(-c2cc(N)n(-c3ccccc3)n2)cc1	0	?	0%	-2	-21%	-22%
Nc1cc(C(=O)O)ccc1Sc1ccccc1C(=O)O	·	6	45µM*	0	-3%	?
Cc1ccc(S(=O)(=O)N2CCCCC2)cc1NC(=O)CCOc1ccccc1	-8	-2	-1%	1	?	?
COc1ccc(OC)c(CNS(=O)(=O)c2ccc(-c3cc(C(F)(F)F)on3)s2)c1	·	·	3%	·	8.2µM*	8.2µM*
CCN(Cc1ccccc1)C(=O)Cn1c(=O)n(-c2ccc(C)c(C)c2)c(=O)c2c(C)c(C)sc21	·	·	3%	·	21µM*	?
COc1cc(NC(=O)C/C(C)=N/NC(=O)c2ccccn2)c(OC)cc1Cl	-19	-59*	11%	?	5%	-4%
O=C(Nc1ccc(-c2csc(Nc3ccccc3)n2)cc1)c1ccccc1	-9	35	·	-2	26µM*	21µM*
C=CCn1c(SCc2nc3scc(-c4ccccc4)c3c(=O)[nH]2)nnc1-c1ccccc1F	-5	-14	4%	-5	-29%	-28%
CCOC(=O)c1cnn(-c2ccc(C)cc2)c1N	3	?	0%	3	-8%	-11%
CC1(C)CC(=O)C=C(NCCN2CCN(C(=S)Nc3ccccc3)CC2)C1	4	8	0%	6	1%	-2%
COc1ccc(-c2cc(C(=O)O)c3ccccc3n2)c(OC)c1	0	20	0%	7	-10%	-12%
CCOC(=O)c1ccc(-c2ccc(/C=N/NC(=O)CN(c3ccccc3Cl)S(C)(=O)=O)o2)cc1	4	-9	-3%	-8	?	23µM*
SMILES	CtBP-E1A inh	IL1B secr inh	TDP1 block	Six1-Eya2 blk	TDP1 cell CPT	DT40 TDP1 no CPT
Cc1cccc(C)c1NC(=O)Nc1nc(C(N)c2ccccc2Cl)cs1 (configuration not stated)	-19	-19	·	-19	?	16µM*
Cc1c(C(=O)O)oc2ccc3c(c12)C(O)CC(C)(C)O3 (configuration not stated)	2	-3	·	1	-3%	11%
O=C(N1CCN(c2cccc(Cl)c2)CC1)C1(c2cccs2)CCOCC1	-16	?	5%	8	23µM*	21µM*
NC(=O)c1cccc(-c2coc3c(C(=O)NCc4ccccc4)cccc23)c1	?	-22	·	?	?	18µM*
COCCn1c(=S)[nH]c2cc(C(=O)N3CCN(c4cccc(Cl)c4)CC3)ccc2c1=O	-25	-16	3%	-6	21µM*	4.1µM*
CCCCN(C=O)c1c(CC)nc2c(OCC3CCCCC3)cccn12	17	-4	·	11	21µM*	9.2µM*
COc1cccc(C(=O)Nc2cccc(NC(=O)c3ccccc3Cl)c2)c1	·	?	·	-13	?	?
CN(c1ccccc1)S(=O)(=O)c1cccc(NC(=O)CSc2nnc(C3CC3)n2C)c1	-11	16	0%	2	-16%	-15%
COc1ccc(CNC(=O)CCSCc2ccc(C)cc2)cc1	-14	-4	1%	-8	-16%	-24%
Cc1ccc(NC(=O)CN(C)S(=O)(=O)c2cccc3cccnc23)cc1C	-18	-23	·	-10	?	15µM*
CC(C)CCNC(=O)CN(Cc1ccco1)C(=O)CCC(=O)Nc1nccs1	5	3	1%	-2	0%	-3%
Cc1ccccc1OCc1nc2ccccc2n1Cc1ccccc1Cl	·	·	·	·	?	10µM*
CN(C(=O)Cc1c[nH]c2ccccc12)C(C(=O)Nc1ccc2c(c1)OCO2)c1ccccc1 (configuration not stated)	-4	-67*	9%	-23	-27%	?
CCS(=O)(=O)c1ncc(N(Cc2ccccc2)Cc2ccco2)c(C(=O)Nc2ccc(C)c(C)c2)n1	·	·	1%	·	21µM*	12µM*
CCOC(=O)c1ccc(NC2=CC(=O)C(=O)c3ccccc32)cc1	-12	9	6%	-21	23µM*	23µM*
O=C(O)c1ccc(N/N=C2/CCSc3ccc(F)cc32)cc1	-10	3	8%	-13	-19%	-12%
CC(c1ccco1)N(C(=O)c1cc(Cl)cc(Cl)c1)c1ccccn1 (configuration not stated)	-3	-19	0%[0.0935 µM]	-7	9.2µM*	8.2µM*
